LMP1 NFkB inh: reduces LMP1-driven NF-kappaB luciferase signal. LMP1-induced NF-kappaB luciferase reporter cells, luminescence. inhibition, % at 12.5 µM. hit rate 0.69% among 350,000. AID 504558; in the data active = inhibition above about 41%; inconclusive = no clear call, values can overlap the other calls;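 also: 0% = neutral control wells and 100% = reference inhibitor control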
LGR2 inh: blocks bursicon-induced cAMP signaling via Drosophila LGR2; HEK293 LGR2, CRE-luciferase, bursicon-stimulated, 4 h; inhibition, % at 9.99 µM; hit rate 0.35% among 380,000;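 active = drop in luminescence signal, shown as inhibition above about 50% in the replicate tests, limit read from the data, passing the limit was not always enough; inconclusive = probably only some replicates passing the limit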;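 also: agonist challenge used bursicon conditioned medium at about half maximal strength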
EWS-Fli block: blocks EWS/Fli oncoprotein-driven transcription; A673 NR0B1-luciferase reporter, viability-normalised; inhibition, % at 12.6 µM; hit rate 0.67% among 350,000; AID 651661;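 active = mean inhibition of at least 50% after viability correction, with every replicate also passing that limit; inconclusive = mean reaches 50% but only one of two replicates passes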;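 also: firefly luciferase signal divided by Alamar Blue viability fluorescence both relative to DMSO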
TWEAK-Fn14 inh: TWEAK-Fn14 signaling inhibition; TWEAK-stimulated Fn14 reporter cells, luciferase luminescence, 8 h; inhibition, % at 10 µM; hit rate 2% among 360,000; in the data active = inhibition above about 50%
TROY NFkB inh: inhibitors of TROY-dependent NF-kB signaling; Q293 LMP1-TROYcd NF-kB luciferase reporter, 4 h; inhibition, % at 10 µM; hit rate 0.98% among 360,000;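 active = compounds whose plate-normalised and pattern-corrected inhibition of the luciferase reporter signal at the single screening dose is 50% or more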
PAX8 reporter: inhibitors of PAX8 transcriptional activity in RMG-I cells; RMG-I TPO-luciferase reporter, SteadyGlo, 24 h; inhibition, % at 12.6 µM; hit rate 1.2% among 360,000; AID 652154;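 active = mean replicate inhibition at least 60% with every replicate also reaching 60%; inconclusive = only one of the two criteria is met; inactive = mean below 60% and not all replicates reaching 60%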;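 also: luciferase light reporting Pax8 driven TPO promoter activity; plate controls were median of neutral control wells for no effect and mitoxantrone controls for full effect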
* hit, by the source's call; ? = inconclusive; . = no result shown; ! = not confirmed by another sample. Only some compounds are listed: those with a hit (about 3.2% of all), similar ones and a draw of the others.

SMILES | LMP1 NFkB inh | LGR2 inh | EWS-Fli block | TWEAK-Fn14 inh | TROY NFkB inh | PAX8 reporter
CCC(=O)Nc1ccc2c(c1)OC[C@@H](C)N(Cc1ccccc1C(=O)O)C[C@@H](C)[C@H](OC)CN(C)C2=O | . | -12 | -6 | . | . | -5
C(=N\Nc1nc2ccccc2[nH]1)/c1ccncc1 | -25 | -27 | -77 | 44 | 59* | -144
C[C@H]1CN([C@@H](C)CO)C(=O)c2cccc(NC(=O)Nc3ccc(C(F)(F)F)cc3)c2O[C@H]1CN(C)C(=O)Nc1ccc2c(c1)OCO2 | . | 3 | -19 | . | . | -50
CC(=O)Nc1ccc(-c2ccnc3c2CC(C(=O)NCC2CC2)O3)cc1 (configuration not stated) | . | 12 | 6 | 22 | 6 | 19
O=C(Nc1ccccc1)Nc1cc(OCC(F)(F)F)cc(OCC(F)(F)F)c1 | -5 | 30 | 44 | 59* | 43 | 95*
COc1ccc(NC(=O)N(C)C[C@H]2Oc3cc(C#CCC(C)C)ccc3S(=O)(=O)N([C@@H](C)CO)C[C@H]2C)cc1 | . | . | 26 | . | . | 13
CCN(CC)c1ccc(C(NC(=O)C(C)C)c2ccc3cccnc3c2O)cc1 (configuration not stated) | 72* | . | 45 | -9 | 6 | 93*
COc1cccc2c1C(=O)O/C2=C/c1ccc2c(c1)OCO2 | -12 | 62* | . | 63* | -10 | .
Cc1c[n+](CC(=O)c2ccccc2)cs1 | -9 | -5 | 1 | 90* | 5 | -15
CN(C)C(=O)C[C@@H]1CC[C@@H]2[C@H](COC[C@H](O)CN2CC2CCCC2)O1 | . | -21 | -4 | . | . | -8
O=S(=O)(C/C(=C/CO)S(=O)(=O)c1ccccc1)c1ccccc1 | 93* | . | . | 66* | 33 | .
C[C@H](CO)N1C[C@H](C)[C@H](CN(C)C(=O)Nc2cccc3ccccc23)OCCCC[C@H](C)Oc2ccc(NC(=O)NC3CCCCC3)cc2C1=O | . | 60* | 24 | . | . | 28
CC1CC(C)C(=O)C(C(CC2CC(=O)NC(=O)C2)OC(=O)CC(=O)c2ccccc2)C1 (configuration not stated) | 52* | 82* | 2 | 51* | 40 | 85*
CC(C)c1cccc(C(C)C)c1NC(=O)OC1CCCCC1 | . | 2 | 5 | -2 | 58* | -7
CCN(CC)c1ccc2c(C)c(CO)c(=O)oc2c1 | -1 | -26 | 2 | -19 | 6 | 38
Cc1ccc([N+](=O)[O-])cc1N=Nc1c(C)[nH]n(C(N)=S)c1=O | 1 | -16 | 14 | -4 | 0 | 2
O=C(Oc1ccc(/C=N/n2cnnc2)cc1)c1cccc([N+](=O)[O-])c1 | 3 | 73* | -1 | 10 | 56* | 4
Cc1cccc(S(=O)(=O)N2[C@@H]3CNC[C@H]2C3c2ccc(-c3ccncc3)cc2)c1 (some centres not stated) | . | -9 | 65*! | . | . | -2
COc1ccc(Nc2nc(N)nc(CCl)n2)cc1 | -13 | -32 | 44 | 3 | -23 | 101*
Cc1ccc(OCC(=O)NC2=NCCS2)cc1 | -13 | . | . | 24 | -5 | .
CS(=O)(=O)c1sc(C#N)c2c1C(=O)CC(c1ccccc1)C2 (configuration not stated) | 24 | 58* | 42 | 64* | 80* | 131*
COCCNC(=S)N(CCc1c(C)[nH]c2ccc(OC)cc12)Cc1cccnc1 | 42* | 0 | 7 | -12 | 14 | -3
CCC(=O)N(C)C[C@@H]1[C@@H](c2ccc(C3=CCCCC3)cc2)[C@H](CO)N1C(C)=O | . | -14 | 4 | . | . | -10
O=C(O)c1ccc(N/N=C/c2ccc(OC(=O)c3ccccc3Cl)cc2)cc1 | 25 | 58* | -54 | 96* | 55* | 28
CC(NC(=O)c1ccccc1)c1nnc(SCc2nc3ccccc3c(=O)[nH]2)n1C (configuration not stated) | -7 | 8 | 5 | -9 | -1 | 8
SMILES | LMP1 NFkB inh | LGR2 inh | EWS-Fli block | TWEAK-Fn14 inh | TROY NFkB inh | PAX8 reporter
CCC(C)(C)C1CCc2c(sc(NC(=O)c3ccoc3C)c2C(N)=O)C1 (configuration not stated) | 3 | . | . | 17 | 63* | .
Cc1ccc(S(=O)(=O)N2CCN(C(=O)COC(=O)COc3ccc(Cl)cc3)CC2)c(C)c1 | 58* | . | 17 | 10 | -18 | -8
O=c1c([N+](=O)[O-])cn(Cc2ccccc2)c(=O)n1Cc1ccccc1 | 68* | 25 | 1 | 6 | -16 | -8
COc1ccc2c(c1)c1ccc3c(c1n2C)C(=O)C=CC3=O | -92 | -2 | 60* | 3 | 30 | 11
O=C(Nc1nc(-c2ccncc2)cs1)c1ccc(S(=O)(=O)N2CCOCC2)cc1 | 0 | . | . | 2 | 6 | .
Cc1ccc(/C=N/NC(=O)CSc2nc3ccccc3[nH]2)o1 | -9 | -14 | -14 | 11 | -9 | 6
CO[C@H]1CN(C)C(=O)c2cc(NC(C)=O)ccc2OC[C@@H](C)N(C(=O)c2ccccn2)C[C@@H]1C | . | 2 | 1 | . | . | .
COc1ccc(NC(=O)N(C)C[C@H]2OCCCC[C@@H](C)Oc3ccc(NC(=O)CCCN(C)C)cc3C(=O)N([C@@H](C)CO)C[C@H]2C)cc1 | . | 11 | -8 | . | . | -8
COc1cccc(Nc2nc(N)c([N+](=O)[O-])c(NCc3ccccc3)n2)c1 | 0 | -8 | -8 | 51* | -5 | 20
COc1ccc(S(=O)(=O)Nc2cccc(S(=O)(=O)N3CCCCCC3)c2)cc1 | -3 | 32 | . | 5 | 20 | -27
O=[N+]([O-])c1ccc(O)c(/C=N/Nc2ncnc3c2cnn3-c2ccccc2)c1 | 47* | -9 | 7 | 40 | 7 | 26
O=C(Nc1ccc(NC(=O)c2ccco2)nc1)c1ccccn1 | 16 | . | . | 52* | -40 | -10
CC(C)(C)C(=O)Cn1ncc(N2CCOCC2)c(Cl)c1=O | 11 | -32 | 8 | 1 | -14 | -1
COc1ccc2c3c([nH]c2c1)[C@H](CO)N(C(=O)NC(C)C)CC31CN(C(=O)NC(C)C)C1 | . | 8 | -13 | . | . | .
CO[C@@H]1CC[C@@H]2CCOc3c(C#N)cccc3C(=O)N(C)[C@@H](C)C(=O)N(C)C[C@H]1O2 | . | 0 | 3 | . | . | -12
C/C=C/c1ccc([C@@H]2[C@H]3CN(C(=O)Cc4cccnc4)CC(=O)N3[C@H]2CO)cc1 | . | -4 | -1 | . | . | -18
Cc1ccc(S(=O)(=O)c2cc3ccccc3oc2=Nc2ccc3c(c2)OCCO3)cc1 | -2 | 0 | . | 81* | 13 | -2
COc1ccc(-c2nsc3c(N4CCCCC4)ncnc23)cc1 | 31 | . | . | 102* | 80* | 76*
CO[C@@H]1CN(C)C(=O)c2ccc(NS(C)(=O)=O)cc2OC[C@H](C)N(S(C)(=O)=O)C[C@H]1C | . | -1 | -4 | . | . | -6
O=C1NC(c2cccc(OCc3ccccc3)c2)Nc2ccccc21 (configuration not stated) | 61* | 5 | 39 | 37 | -6 | 56
COc1cc2c(c(OC)c1OC)-c1ccc(OC)c(=O)cc1C(NC(C)=O)CC2 (configuration not stated) | 11 | 8 | 64* | -23 | 24 | 96*

Compound activity (PubChem)
